The list is not random: actives were taken first. Their share in the collection is about 1.7%.
GLP1R ag: activates the human GLP-1 receptor | P43220 | HEK293 GLP-1R CRE-luciferase, luminescence, 4-6 h; cells express a hypersensitive GLP-1R form | Potency, µM (titrated, usually from 45.6 µM), without a hit: top-dose activation, usual class: activators | 0.007% of 380,000 active | AID 624172; note: % of control where 0% means no effect
Target sequence (P43220 whole entry, looked up): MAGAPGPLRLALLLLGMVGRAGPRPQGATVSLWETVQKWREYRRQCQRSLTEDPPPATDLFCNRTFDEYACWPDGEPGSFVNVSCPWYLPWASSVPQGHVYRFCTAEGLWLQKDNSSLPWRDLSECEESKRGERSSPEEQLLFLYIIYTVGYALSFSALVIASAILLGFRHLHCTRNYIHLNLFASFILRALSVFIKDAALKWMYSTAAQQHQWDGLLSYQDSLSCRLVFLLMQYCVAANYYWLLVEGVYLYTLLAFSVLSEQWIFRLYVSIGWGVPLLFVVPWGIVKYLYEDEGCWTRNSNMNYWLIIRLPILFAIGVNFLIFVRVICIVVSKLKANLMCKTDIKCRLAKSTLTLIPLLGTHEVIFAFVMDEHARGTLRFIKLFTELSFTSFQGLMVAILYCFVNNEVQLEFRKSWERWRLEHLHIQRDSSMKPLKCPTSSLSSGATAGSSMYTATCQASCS
PTHR1 ag: agonists of human PTHR1 parathyroid hormone receptor; Q03431; HEK293 GP2 PTHR1 cells, GloSensor cAMP luminescence, 1 h; Potency, µM (doses to about 115 µM), inactives show at the top dose activation, actives largely listed as activators; 0.075% of 410,000 active; note: nearly all actives have a fitted effect of over 55% in size
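HEK-293-derived GP2 cells expressing PTHR1 and a GloSensor cAMP reporter, 3,000/well, plated overnight, given luciferin plus IBMX (each 0.5 mM as added) for 1 h at 37 °C, then compound for 1 h at 37 °C. Luminescence was read after 15 min at room temperature.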
HEK293 tox: cytotoxicity counter-screen for GLP-1 receptor inverse agonists; Potency, µM (top dose mostly 38.3 µM), without a hit: at the top dose activity change, negative = inhibition, hits mostly inhibitors; 0.13% of 410,000 active; AID 624418; HEK293 cAMP-luciferase reporter cells, luminescence, 24 h;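 note: loss of luciferase light is scored as toxicity; % is set by controls: 0 for no effect and ±100 for the full control effect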
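Here, cytotoxicity is scored as loss of luminescence. The MLSMR collection was tested on cells seeded in medium containing 10% Nu serum, with a 24 hr compound exposure preceded by 12 hours of culture.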
GLP-1R inv ag: acts as inverse agonist at human GLP-1 receptor; 1.6% of 410,000 active; Potency, µM (titrated, usually from 38.3 µM), for inactives: top-dose activity change, negative = inhibition, most hits filed as inhibitors; HEK293 GLP-1R CRE-luciferase, luminescence, 24 h; GLP-1R form is constitutively active; note: % is set by controls: 0 for no effect and ±100 for the full control effect; nearly all actives have a fitted effect of over 55% in size
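Inverse agonists were sought by their lowering of basal cAMP reporter luciferase output in HEK293 cells stably carrying constitutively active human GLP-1R, after 24 h compound treatment.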
* hit, by the source's call; [ ] = remark or other dose. Calls come from the whole dose curve; as a rule, active = well fitted curve in the direction sought with a large enough effect; inconclusive = small, poorly fitted or top-dose-only effect, or another doubt; inactive = no such curve, though single readings can be large; an effect the other way counts as inactive or inconclusive. Potency is the fitted concentration of half-maximal effect.

For N#Cc1ccc(CSc2nnc(-c3c[nH]c4ccccc34)n2-c2ccccc2)cc1 the results were GLP1R ag 7.1%, PTHR1 ag -42.1%, HEK293 tox -28.4% and GLP-1R inv ag 6.31µM*.
`Cc1ccc(C)c(NC(=S)NC(NC(=O)N(C)C)C(Cl)(Cl)Cl)c1` (stereo unspecified) gave GLP1R ag -2.5%, PTHR1 ag -4.7%[57.5 µM], HEK293 tox -16.5% and GLP-1R inv ag 0.0%.
`CC(C)(O)C(=O)NN(Cc1ccccc1)c1ccccc1` gave GLP1R ag 1.2%, PTHR1 ag inactive, HEK293 tox 0.7% and GLP-1R inv ag -5.7%.
For Cc1oc(-c2ccc(Cl)cc2)nc1CN1CCC(C(=O)NCCCN2CCOCC2)CC1 the results were GLP1R ag 4.6%, PTHR1 ag 15.7%[57.5 µM], HEK293 tox -21.0% and GLP-1R inv ag inconclusive.
Screening O=C(CSCc1ccc(F)cc1)N1CCc2c([nH]c3ccccc23)C1c1ccc(F)cc1 (stereo unspecified) returned PTHR1 ag -5.9%, HEK293 tox -5.1% and GLP-1R inv ag 4.47µM*.
`Cc1ccc(CSc2nc(-c3ccc(C(C)(C)C)cc3)nc3cc(=O)[nH]n23)cc1` gave PTHR1 ag inactive, HEK293 tox 0.2% and GLP-1R inv ag -10.5%.
`CCSc1nnc([C@H](Cc2ccccc2)NC(=O)OC(C)(C)C)o1` gave GLP1R ag 0.5%, PTHR1 ag -16.1%[57.5 µM], HEK293 tox 1.5% and GLP-1R inv ag inconclusive.
`C/C(=N\N=C1\NC(=O)C(CC(=O)Nc2ccc(C)c(Cl)c2)S1)C(C)(C)C` (stereo unspecified) gave GLP1R ag 8.7%, PTHR1 ag -3.3%, HEK293 tox 16.5% and GLP-1R inv ag 11.2µM*.
CCOc1ccc(CCNC(=O)C2CCN(c3ncnc4c3nc3n4CCCCC3)CC2)cc1 was read as PTHR1 ag inactive, HEK293 tox -3.9% and GLP-1R inv ag -24.3%.
CCOc1ccccc1N1CCN(C(=S)NC(=O)C23CC4CC(CC(C4)C2)C3)CC1 was read as GLP1R ag 3.1%, PTHR1 ag -0.2%, HEK293 tox inconclusive and GLP-1R inv ag inconclusive.
Screening COc1ccccc1CN(C)C(=O)C(NC(=O)Cc1cccc2ccccc12)C(C)C (stereo unspecified) returned GLP1R ag 18.2%, PTHR1 ag -16.5%, HEK293 tox inconclusive and GLP-1R inv ag 10µM*.
Screening Cc1ccc2c(c1)nnn2C1CCN(S(=O)(=O)c2ccc(C(=O)O)cc2)CC1 returned GLP1R ag -0.2%, PTHR1 ag inactive, HEK293 tox 15.8% and GLP-1R inv ag 30.1%.
Screening Cc1cccc(CN(CC(=O)N/N=C/c2ccco2)S(=O)(=O)c2ccc(Cl)cc2)c1 returned GLP1R ag 1.3%, PTHR1 ag -15.1%[57.5 µM], HEK293 tox 0.8% and GLP-1R inv ag inconclusive.
CSc1ccc(CN(C)C(=O)c2cccc(S(=O)(=O)N3CCN(Cc4ccccc4)CC3)c2)cc1 was read as GLP1R ag 7.4%, PTHR1 ag -36.3%, HEK293 tox -12.3% and GLP-1R inv ag 11.2µM*.
`Cc1nc2scc(C)n2c(=O)c1S(=O)(=O)Nc1cccc(C(F)(F)F)c1` gave PTHR1 ag -18.2%, HEK293 tox 2.1% and GLP-1R inv ag 11.2µM*.
CCC(C(=O)NCCC(C)C)n1ccc2cc(S(=O)(=O)N3CCCCC3)ccc21 (stereo unspecified) was read as GLP1R ag 1.5%, PTHR1 ag -17.1%, HEK293 tox -9.8% and GLP-1R inv ag 7.94µM*.
For Cc1cccc(N2CCN(C(=O)Cn3ncc4c([nH]c5ccccc54)c3=O)CC2C)c1 (stereo unspecified) the results were PTHR1 ag -12.0%, HEK293 tox -10.6% and GLP-1R inv ag 9.6%.
Screening COc1ccc(CC2S/C(=N/N=C/c3ccccc3O)NC2=O)cc1 (stereo unspecified) returned GLP1R ag -0.9%, PTHR1 ag inactive, HEK293 tox inconclusive and GLP-1R inv ag 2.51µM*.
CCN1C(=O)/C(=C/c2nc3ccccc3c(=O)n2-c2ccccc2)c2ccccc21 was read as GLP1R ag 0.8%, PTHR1 ag -12.4%[57.5 µM], HEK293 tox -15.9% and GLP-1R inv ag 2µM*.
For CCN1CCc2c(sc(-n3cccc3)c2C(CCC(C)C)NC(=O)NCCC(=O)OC)C1 (stereo unspecified) the results were PTHR1 ag -11.3%, HEK293 tox 12.2% and GLP-1R inv ag 3.7%.

Bioassay records (PubChem BioAssay)
